Laboratory results published in publication PMC4336329 (PLoS ONE, 2015).
Out of some 310,000 compounds screened, about 14,000 (4.5%) showed an effect of 50% or more. The effect is printed as a negative number. The entries come from a sample that favours strong results as a whole.

target: human ether-à-go-go-related gene (hERG) potassium channel (human, UniProt Q12809); test: primary screen, population patch clamp on CHO cells stably expressing hERG; higher = less effect of the substance
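Note: peak tail current of the secondary pulse compared with the same well before compound.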

human ether-à-go-go-related gene (hERG) potassium channel, sequence (Q12809 whole entry, looked up): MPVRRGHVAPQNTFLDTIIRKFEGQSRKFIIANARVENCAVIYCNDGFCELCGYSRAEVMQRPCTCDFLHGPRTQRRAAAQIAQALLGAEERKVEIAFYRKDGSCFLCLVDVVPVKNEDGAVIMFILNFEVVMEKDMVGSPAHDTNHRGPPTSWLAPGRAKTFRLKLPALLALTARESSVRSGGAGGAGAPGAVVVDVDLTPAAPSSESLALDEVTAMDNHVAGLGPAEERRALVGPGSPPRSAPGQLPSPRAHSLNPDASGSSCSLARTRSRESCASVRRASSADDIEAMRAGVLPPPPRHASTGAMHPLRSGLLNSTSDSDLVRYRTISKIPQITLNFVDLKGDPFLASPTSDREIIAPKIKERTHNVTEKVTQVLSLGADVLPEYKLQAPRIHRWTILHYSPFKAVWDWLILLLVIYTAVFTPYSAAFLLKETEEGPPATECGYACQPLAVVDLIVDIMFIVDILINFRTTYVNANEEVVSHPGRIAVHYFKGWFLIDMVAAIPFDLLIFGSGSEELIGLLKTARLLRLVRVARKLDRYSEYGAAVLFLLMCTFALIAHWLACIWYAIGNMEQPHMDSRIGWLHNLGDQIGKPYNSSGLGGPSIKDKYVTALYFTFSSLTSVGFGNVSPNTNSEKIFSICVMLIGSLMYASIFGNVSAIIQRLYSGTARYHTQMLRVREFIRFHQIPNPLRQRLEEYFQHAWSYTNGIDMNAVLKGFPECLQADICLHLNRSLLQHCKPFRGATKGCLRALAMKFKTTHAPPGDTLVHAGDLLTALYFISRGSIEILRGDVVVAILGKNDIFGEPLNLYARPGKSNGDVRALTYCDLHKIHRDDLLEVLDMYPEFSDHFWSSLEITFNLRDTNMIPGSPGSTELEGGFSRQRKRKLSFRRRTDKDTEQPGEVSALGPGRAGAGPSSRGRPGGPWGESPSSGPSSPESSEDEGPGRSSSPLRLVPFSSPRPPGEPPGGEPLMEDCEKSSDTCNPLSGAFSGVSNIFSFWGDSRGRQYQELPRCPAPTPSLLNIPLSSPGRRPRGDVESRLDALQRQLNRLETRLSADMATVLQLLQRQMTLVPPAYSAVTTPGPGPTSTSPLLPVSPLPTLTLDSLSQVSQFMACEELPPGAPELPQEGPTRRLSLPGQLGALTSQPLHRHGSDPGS

Structure (SMILES)	hERG current change (%, negative = inhibition) at 10uM
CCOc1ccc(NC(=O)Cn2cc(C(=O)CC)c3ccccc32)cc1	14.7%
Cc1ccc(-c2ccc(/C=C3\SC(N4CCOCC4)=NC3=O)o2)cc1	-64.8%
CCOc1cc(CNCCc2ccc(S(N)(=O)=O)cc2)ccc1OCc1ccc(Cl)cc1.Cl	-18.5%
Cc1ccc2cc(CN(CC3CCCO3)C(=O)NC3CCCCC3)c(=O)[nH]c2c1C (stereo not drawn)	-55.4%
COCCNC(=O)c1cc(-c2ccccc2)nn1CC1CC(c2cccnc2)=NO1 (stereo not drawn)	2.9%
CCN1CCN(S(=O)(=O)c2ccc(Cl)c(C(=O)N(C)Cc3ccccc3)c2)CC1	-28.8%
COC(=O)C(C(C)C)N1CCc2c(C)nc3c(C#N)cnn3c21 (stereo not drawn)	13.9%
Cc1nn(Cc2ccc(Cl)cc2)c(Cl)c1/C=N/NC(=O)c1cccnc1	-45.2%
CCN(CC)c1ccc(C(=O)N2CCN(Cc3ccccc3)CC2)cc1	-37.8%
COc1ccccc1NC(=S)N(Cc1ccccc1)Cc1cccs1	14.9%
COc1ccc(CN2CCC(CO)(CCOc3ccccc3)CC2)cc1C	-81.8%
CN1CCc2nc(SC(C(=O)O)c3ccccc3)c(C#N)c(-c3cccs3)c2C1 (stereo not drawn)	19.4%
CN1C(C(=O)NCc2cccc(Br)c2)CC2Cn3c(nc4ccccc43)C21 (stereo not drawn)	-67.7%
CCCNC(=O)c1cccc(S(=O)(=O)N2CC3(C)CC2CC(C)(C)C3)c1 (stereo not drawn)	-57.6%
O=C(Nc1cccc(NC(=O)c2ccccc2Cl)c1)c1ccc([N+](=O)[O-])o1	-16.4%
COc1ccccc1NS(=O)(=O)c1cccc(C(=O)NN)c1	-5.56%
CC12CCC(C/C1=N\OC(=O)c1c(F)cccc1F)C2(C)C (stereo not drawn)	-0.495%
COc1ccccc1-n1c(=O)[nH]c2c(C(N)=O)nc(CC(C)C)nc21	5.01%
CCCCN(CCCNC(=O)C1CCN(S(=O)(=O)N2CCOCC2)CC1)c1ccccc1	-48.8%
CN(CCCC(=O)NCCc1ccccc1)S(=O)(=O)c1ccc([N+](=O)[O-])cc1	-37.6%
CC1CN(CCOc2cccc(Oc3ccccc3)c2)CC(C)O1.O=C(O)C(=O)O (stereo not drawn)	5.01%
CCOC(=O)c1sc2nc(SCC(=O)N(CC)CC)n(CCCN3CCCC3=O)c(=O)c2c1C	-32.4%
Brc1cccc(OCCN2CCOCC2)c1.O=C(O)C(=O)O	19%
Cc1ccc(C(=O)Nc2cnc3ccccn3c2=O)cc1	-17.2%
COc1ccc(S(=O)(=O)N2CCN(c3cc(-c4ccccc4)nc4ncnn34)CC2)cc1	-53.3%
Cc1cc(=O)n2c3ccccc3n(CC(O)CN3CCN(CCO)CC3)c2c1C#N (stereo not drawn)	-16%
CCCC12CN3CC(C)(CN(C1)C3c1ccco1)C2=O (stereo not drawn)	-4.64%

Structure (SMILES)	hERG current change (%, negative = inhibition) at 10uM
CCOc1ccccc1/C=N/Nc1cc(C)nc2ccc(C)cc12	8.9%
Cc1ccc(-c2csc(NC(=O)c3ccc4c(=O)n5c(nc4c3)CCCCC5)n2)cc1	-6.65%
O=C(NC1CC1)C1CCN(C2CCN(C(=O)/C=C/c3cccc(F)c3F)CC2)CC1	-22.1%
O=C(NCCc1ccccc1)C1CCC(=O)N(Cc2cccc(C(F)(F)F)c2)C1 (stereo not drawn)	-14.2%
O=C(COc1ccc(Cl)cc1)N1CCN(C(=O)c2cccs2)CC1	-74.5%
O=C(/C=C/c1cccc([N+](=O)[O-])c1)N1CCOCC1	-3.86%
Cc1ccc2nc(SCC(=O)N3CC(C)OC(C)C3)nc(=O)n2c1 (stereo not drawn)	-13%
COc1ccc(-c2n[nH]c3c2C(c2ccc(OC)c(OC)c2)N(c2ccccc2)C3=O)cc1 (stereo not drawn)	3.73%
CN1C(=O)/C(=C/c2ccc(C(F)(F)F)cc2)Sc2ccc(C(=O)N3CCN(c4ccccn4)CC3)cc21	5.11%
CC(C)N1CCC(N2CCN(Cc3ccc4nonc4c3)CC2CCO)CC1 (stereo not drawn)	-27.5%
CC1CCN(C(=O)C2CCN(S(=O)(=O)c3ccc(-n4cnnn4)cc3)CC2)CC1	-13.7%
FC(F)(F)c1cccc(CNC2CCN(Cc3ccccc3)CC2)c1	-28.3%
CC(C)c1cccc(OCCCCN(C)C)c1.O=C(O)C(=O)O	-14.1%
CCC1CCCCN1Cc1ccc(CNS(=O)(=O)c2ccc3c(c2)oc(=O)n3C)o1 (stereo not drawn)	-19.3%
COc1ccc(O[C@H]2C=C[C@@H](c3ccccc3)O[C@@H]2CO/N=C(\C)CCN2CCc3nc(-c4ccccc4)c(-c4ccccc4)cc3C2)cc1	6.94%
COc1ccc2oc(=O)c(C(=O)NCC3CCCO3)cc2c1 (stereo not drawn)	3.67%
CN(C)CCOc1ncnc2c1oc1ccccc12	-13.5%
Cl.NS(=O)(=O)c1ccc(CCNCc2cc(Br)ccc2OCc2ccccc2)cc1	-71.8%
CCc1ccccc1NC(=O)CN1CCN(CC(=O)NCc2ccc(Cl)cc2)CC1	-46.6%
Cc1cccn2c(=O)c3cc(C(=O)NCc4ccc(F)cc4)c(=N)n(CC4CCCO4)c3nc12 (stereo not drawn)	-74%
Cc1cc(C)cc(NC(=O)NCC2CCN(Cc3cc(C)ccc3C)CC2)c1	-51%
Cc1csc2ncnc(N3CCN(C(=S)Nc4ccc(C(F)(F)F)cc4)CC3)c12	-16.7%
N/C(=N\OC(=O)CCC1CCCCC1)c1cccc([N+](=O)[O-])c1	-15.1%
CC1CCN(C(=S)Nc2cccc(S(=O)(=O)N(C)C)c2)CC1	11.1%
COCCNC(=S)N1CCN(c2ccc(Cl)cc2)CC1	-12.9%
CN1CCN(CCOCCOc2ccc(Br)cc2Cl)CC1.O=C(O)C(=O)O	-14.2%
C=CCn1c(SCC(=O)N2CC(=O)Nc3ccccc32)nc2scc(-c3ccccc3)c2c1=O	-1.72%
